# Screening data: PubChem BioAssay, National Center for Advancing Translational Sciences (NCATS)
# TDP1 cell noCPT – qHTS for Inhibitors of human tyrosyl-DNA phosphodiesterase 1 (TDP1): qHTS in cells in absence of CPT | DT40 Tdp1-/- hTDP1 cells, no CPT, ATP luminescence, 48 h | Potency, µM (series often up to 46.2 µM), hits mostly inhibitors | hit rate 15% among 420,000; note: nearly all actives have a fitted effect of over 55% in size
#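 A cellular qHTS used chicken DT40 cells lacking endogenous Tdp1 but carrying stably transfected human TDP1. Compounds were applied without camptothecin, and cell growth kinetics were judged by ATP-dependent luminescence after ≥48 hr.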
# ELG1 DNA repair – ELG1-dependent DNA repair inhibition | hit rate 2.3% among 330,000 | AID 504467 | Potency, µM (highest dose often 46.1 µM), most hits filed as inhibitors | HEK293T ELG1-luciferase reporter, luminescence, 16 h; DNA damage induced by 5-fluorouridine; note: nearly all actives have a fitted effect of over 55% in size
#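 Step one: seed 2,000 cells per well. Step two: pin-transfer compound or DMSO alongside 5-fluorouridine. Step three: incubate 16 hr, 37 °C, 5% CO2. Step four: add ONE-Glo, wait 30 min, read luminescence.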
# TDP1 cell CPT – growth inhibition of DT40 Tdp1-/-;hTDP1 cells with camptothecin (screen for TDP1 inhibitors); chicken DT40 Tdp1-/-;hTDP1 cells + 20 nM CPT, ATP luminescence, 48 h; Potency, µM (series often up to 46.2 µM), actives largely listed as inhibitors; hit rate 12% among 420,000; AID 686979; note: nearly all actives have a fitted effect of over 55% in size
#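 Chicken DT40 Tdp1-/- cells stably complemented with human TDP1 were seeded at 400 cells/well in medium containing 20 nM camptothecin, exposed to pin-transferred compounds, and grown at 37 °C for at least 48 hr. Viability was read as ATP luminescence.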
# IL-1B inflam inh – inhibitors of inflammasome signaling (IL-1 beta secretion); activity change, % at 57.5 µM; hit rate 4.7% among 360,000; THP-1 LPS/ATP IL-1B secretion, AlphaLISA, 16 h; active compounds read low; in the data active = activity change below about -50%; inconclusive = mostly about -30% to -49%
#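 Secreted IL-1B measured by AlphaLISA bead assay after 16 h compound exposure of THP-1 cells; compounds (final up to 57.5 uM) added 1 h before LPS (250 ng/mL) and ATP (1.25 mM) stimulation; lower signal means less secretion.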
# TDP1 block – inhibitors of human tyrosyl-DNA phosphodiesterase TDP1; Q9NUW8; recombinant TDP1, AlphaScreen DNA substrate cleavage; Potency, µM (highest dose often 130 µM), actives largely listed as inhibitors; hit rate 0.28% among 350,000; AID 485290; note: nearly all actives have a fitted effect of over 40% in size
# Target sequence (Q9NUW8 whole entry, looked up): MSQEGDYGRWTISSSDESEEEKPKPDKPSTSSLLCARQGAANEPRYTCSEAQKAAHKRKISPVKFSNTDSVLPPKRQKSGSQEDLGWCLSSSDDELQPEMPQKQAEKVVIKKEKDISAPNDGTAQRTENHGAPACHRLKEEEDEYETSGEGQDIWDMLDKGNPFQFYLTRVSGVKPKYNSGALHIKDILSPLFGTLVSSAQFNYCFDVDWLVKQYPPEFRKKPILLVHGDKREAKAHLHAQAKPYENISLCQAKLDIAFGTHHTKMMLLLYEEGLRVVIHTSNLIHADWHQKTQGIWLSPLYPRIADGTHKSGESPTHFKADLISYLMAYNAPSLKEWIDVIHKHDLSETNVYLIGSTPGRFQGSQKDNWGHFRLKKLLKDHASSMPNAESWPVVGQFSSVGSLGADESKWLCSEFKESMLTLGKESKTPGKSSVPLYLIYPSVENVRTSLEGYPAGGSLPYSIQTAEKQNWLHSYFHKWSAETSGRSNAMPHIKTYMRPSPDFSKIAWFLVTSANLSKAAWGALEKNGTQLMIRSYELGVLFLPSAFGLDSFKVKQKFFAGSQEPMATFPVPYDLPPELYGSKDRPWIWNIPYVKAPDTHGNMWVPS
#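 Steps: enzyme plus compound, 15 min RT; add biotin/phosphotyrosine-FITC oligonucleotide (15 nM final), react 5 min; add donor/acceptor beads (10 ug/ml final), 10 min; read AlphaScreen. Tdp1 at 1 nM final.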
# Giardia killer – kills Giardia lamblia; Giardia lamblia trophozoite viability; activity change, % at 7.66 µM, hits read low; hit rate 0.15% among 340,000; AID 540267; in the data active = activity change below about -80%; inconclusive = between about -30% and that limit;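 note: parasites exposed to compound for two days anaerobically before the ATP read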
#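 Each well holds 100 Giardia trophozoites and compound. After two days (48 hrs) at 37 deg C in anaerobic conditions, ATP is quantified by luminescence.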
# Hits are given with their value; n = inactive; u = inconclusive; x = not tested or not shown; [ ] = remark or other dose. This is a sample that favours compounds with a hit; in the whole collection about 19% have one here. Unless noted, calls come from the whole dose curve; as a rule, active = well fitted curve in the direction sought with a large enough effect; inconclusive = small, poorly fitted or top-dose-only effect, or another doubt; inactive = no such curve, though single readings can be large; an effect the other way counts as inactive or inconclusive.
SMILES,TDP1 cell noCPT,ELG1 DNA repair,TDP1 cell CPT,IL-1B inflam inh,TDP1 block,Giardia killer
Nc1[nH]nc2nc3ccccc3cc12,n,n,n,n,n,n
CCn1nc(-c2ccccc2)c(-c2ccccc2)c(C(=O)OCCOC)c1=O,u,x,u,x,n,x
Cc1cc(C)n(-c2cc(N3CCN(C(=O)c4cccc(F)c4)CC3)ccc2[N+](=O)[O-])n1,n,20.6µM,n,u,n,n
Cc1cc(C)c2c(=O)n(CC(=O)NCCCN3CCOCC3)sc2n1,6.5µM,n,4.1µM,-97,n,n
O=C(CN1CCC(NC(=O)Cc2ccccc2)CC1)Nc1ccccc1Br,n,u,u,n,n,n
CCCCCn1cnc2c(sc3nc4c(cc32)CSC(C)(C)C4)c1=O,10.3µM,u,u,n,n,n
CCc1nnc(NC(=O)[C@@H](NS(=O)(=O)c2ccc3c(c2)OCCO3)C(C)C)s1,u,x,n,n,x,n
Cc1ccc(-c2cn(-c3cccc(Cl)c3)c(S(=O)(=O)CC(=O)Nc3cccc(C)c3)n2)cc1,u,x,16µM,x,n,x
CN(CC(=O)Nc1ccc(Cl)c(C(F)(F)F)c1)C(=O)c1ccc(S(=O)(=O)N2CCOCC2)cc1,6.5µM,x,4.6µM,n,x,n
C=CCCCCCC,x,x,x,x,n,x
Cc1cc(C)cc(C(=O)NCC(=O)OCC(=O)Nc2cccnc2Cl)c1,n,n,n,n,n,n
O=c1[nH]c(C2CCN(S(=O)(=O)c3ccccc3F)CC2)nc2c1nnn2Cc1ccc(OC(F)(F)F)cc1,u,18µM,u,n,n,n
COc1ccc(Cl)cc1NC(=O)CSc1ccc2nnc(CCNS(=O)(=O)c3ccccc3)n2n1,u,x,18µM,x,n,x
O=C(CN1c2cccc3cccc(c23)S1(=O)=O)NCCc1ccccc1,n,u,n,n,n,n
CCOc1ccc(OCCOc2ccc(/C=C/C(=O)O)cc2OCC)cc1,n,n,n,n,n,n
COc1cc(Br)c(C[N+]2(CCOCCC3CCC4CC3C4(C)C)CCOCC2)cc1OC (centres undefined),1.9µM,x,1.9µM,x,x,x
COc1ccc(/C=N/NC(=O)c2ccc3nc[nH]c3c2)cc1,n,u,n,n,n,n
O=C(Nc1ccc(Cl)cc1)NC1(C(=O)NCCCN2CCOCC2)CCCCC1,n,u,n,n,n,n
Cc1nc(C)c(/C(O)=C/c2nc3ccccc3oc2=O)s1,10.3µM,n,8.2µM,n,n,n
O=C1NC(=S)SC1=Cc1ccccc1Br,u,x,u,n,x,n
COC(=O)CN1C(=O)CSc2ccc(S(=O)(=O)Nc3ccc(F)c(Cl)c3)cc21,u,x,u,x,n,x
O=C(CSC1=N/C(=C/c2ccc(Cl)c(Cl)c2)C(=O)N1c1ccccc1F)NC1CC1,16µM,u,16µM,n,n,n
COc1ccc(S(=O)(=O)N2CCCCCC2)cc1NC(=O)c1c2c(nc3ccccc13)CCN(Cc1ccccc1)C2,u,u,16µM,n,n,n
O=C(CN1C(=O)NC(c2ccccc2)(c2ccccc2)C1=O)NCc1ccc(F)cc1,n,u,u,-55,n,n
C=CCN(c1ccccc1)S(=O)(=O)c1cccc(C(=O)Nc2ncccc2O)c1,n,n,n,n,n,n
SMILES,TDP1 cell noCPT,ELG1 DNA repair,TDP1 cell CPT,IL-1B inflam inh,TDP1 block,Giardia killer
Cc1ccc2nc(NC(=O)c3cccc(-c4cc5ccccc5oc4=O)c3)sc2c1,23µM,u,15µM,n,n,n
C=CCNC(=S)NNc1nc2sc3c(c2c(=O)[nH]1)CC(C)(C)OC3,u,n,n,n,n,u
CCN(CC)S(=O)(=O)c1ccc(Cl)c(C(=O)Nc2nnc(C)s2)c1,n,n,n,n,n,n
c1ccc2c(c1)OCC(c1nn3c(Cn4nnc5ccccc54)nnc3s1)O2 (centres undefined),u,u,25.9µM,n,x,n
O=C(CN1CCN(c2ccccc2F)CC1)NCc1ccc(Cl)cc1,n,n,n,n,n,n
Cc1c(C(=O)N2CCC(C)CC2)sc2ncn(CC(=O)N3CCC(C)CC3)c(=O)c12,n,n,n,n,n,n
CN(CC(=O)Nc1ccc(Cl)c(C(F)(F)F)c1)C(=O)C1CC(=O)N(Cc2ccco2)C1 (centres undefined),23µM,u,13µM,n,x,n
COc1ccc(-n2nc3c(c2NC(=O)C(=O)N2CCN(C)CC2)CSC3)cc1,n,x,n,x,n,x
CCc1ccc(-c2nc(CSCC(=O)NCc3ccccc3OC)c(C)o2)cc1,16.4µM,x,20.6µM,x,n,x
CC(=O)Oc1ccc2c(=O)c(-c3ccccc3)coc2c1,u,u,n,n,n,u
COc1cccc(C2C=C(c3ccc(C)cc3)Nc3c(C(=O)Nc4ccc(F)cc4)cnn32)c1OC (centres undefined),18.4µM,x,u,x,n,x
O=C(O)c1ccc2c(c1)S(=O)(=O)c1cc(N3CCN(c4cnccn4)CC3)ccc1C2=O,n,x,n,n,x,x
Cc1cc(OCC#N)nc(N)n1,u,n,n,n,n,n
COc1cc(C(=O)OCC(=O)c2cc(C)n(C)c2C)cc(OC)c1OC,16.4µM,u,25.9µM,n,n,n
CN(Cc1ccccc1)C(=O)COC(=O)C12CC3CC(CC(Br)(C3)C1)C2,u,n,26µM,n,n,n
COc1ccc(-c2csc(NC(=O)CSCC(=O)Nc3cc(C)on3)n2)c(OC)c1,u,n,29µM,n,n[0.505 µM],n
CCN(CC)S(=O)(=O)c1ccc2oc(C(=O)NCc3ccccc3OC)c(C)c2c1,10.3µM,x,7.31µM,x,n,x
Cc1ccc2ncc(C(=O)NCCc3ccc(S(N)(=O)=O)cc3)c(=O)n2c1,n,x,n,x,n,x
Cc1ccc2oc(=O)n(CCNC(=O)Nc3ccc(Cl)cc3)c2c1,16µM,x,23µM,x,n,x
